Screening data: PubChem, National Center for Advancing Translational Sciences (NCATS)
This is a sample that favours compounds with a hit; in the whole collection about 11% have one here.
JMJD2A Tudor inh = JMJD2A Tudor domain (human) inhibition. O75164. AlphaScreen JMJD2A-Tudor / H3K4me3 peptide binding. Potency, µM (top dose mostly 114 µM), most hits filed as inhibitors. hit rate 4.4% among 390,000; also: nearly all actives have a fitted effect of over 50% in size
PLK1 PBD inh = blocks phosphopeptide binding to human PLK1 polo-box domain; hit rate 2.8% among 360,000; P53350; Potency, µM, most hits filed as inhibitors; Plk1 PBD binding of FITC phosphopeptide, fluorescence polarization; also: series mostly up to about 57 µM; nearly all actives have a fitted effect of over 65% in size
VDR inh = inhibitors of human vitamin D receptor | P11473 | VDR-SRC2-3 peptide fluorescence polarization, 2 h | Potency, µM, actives largely listed as inhibitors | hit rate 0.93% among 400,000 | AID 504847
Target sequence (P11473 whole entry, looked up): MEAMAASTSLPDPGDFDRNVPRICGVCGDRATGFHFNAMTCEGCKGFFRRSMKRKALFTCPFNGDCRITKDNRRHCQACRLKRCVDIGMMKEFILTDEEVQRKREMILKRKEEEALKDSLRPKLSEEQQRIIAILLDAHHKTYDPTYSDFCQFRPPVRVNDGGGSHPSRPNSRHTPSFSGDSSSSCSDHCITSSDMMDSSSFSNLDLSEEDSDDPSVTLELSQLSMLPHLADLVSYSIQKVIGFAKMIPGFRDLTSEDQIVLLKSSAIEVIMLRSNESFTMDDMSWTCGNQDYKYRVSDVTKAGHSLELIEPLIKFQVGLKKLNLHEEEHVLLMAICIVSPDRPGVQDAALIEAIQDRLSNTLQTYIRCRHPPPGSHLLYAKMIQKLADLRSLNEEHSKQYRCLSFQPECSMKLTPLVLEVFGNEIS
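Inhibition of the VDR/SRC2-3 peptide interaction is quantified by fluorescence polarization. Compounds (23 nl, pintool) incubate with the reagents for 2 hours at ambient room temperature.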
HP1b chromo inh = blocks HP1-beta chromodomain binding to methylated histone tails. P83916. AlphaScreen HP1-beta / biotin-H3K9me3 peptide binding. Potency, µM (series often up to 114 µM), actives largely listed as inhibitors. hit rate 0.56% among 390,000; also: nearly all actives have a fitted effect of over 70% in size
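Compound inhibition of the preformed complex between 50 nM HP1-beta and 50 nM biotinylated H3K9me3 peptide was read by AlphaScreen. Buffer was PBS pH 7.4 with 0.01% Tween-20. Incubations ran 30 min at room temperature, with 10 ug/mL donor/acceptor beads.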
BAZ2B block = BAZ2B (human) inhibition; Potency, µM (doses to about 114 µM), hits mostly inhibitors; AlphaScreen BAZ2B-H3K14Ac peptide displacement; AID 504333; hit rate 4.4% among 360,000; also: nearly all actives have a fitted effect of over 60% in size
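Complex of BAZ2B and biotin-H3K14Ac (50 nM apiece) forms over 30 min at RT, then faces library compounds up to 110 uM for another 30 min; AlphaScreen beads added, 20 min dark incubation, luminescence read.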
G9a inh = G9a (human) methyltransferase inhibition | G9a H3K9 monomethylation, AlphaScreen, 2 h | Q96KQ7 | hit rate 8.8% among 350,000 | Potency, µM (series often up to 102 µM), usual class: inhibitors; also: nearly all actives have a fitted effect of over 75% in size
Target sequence (Q96KQ7 913-1193 limits assumed): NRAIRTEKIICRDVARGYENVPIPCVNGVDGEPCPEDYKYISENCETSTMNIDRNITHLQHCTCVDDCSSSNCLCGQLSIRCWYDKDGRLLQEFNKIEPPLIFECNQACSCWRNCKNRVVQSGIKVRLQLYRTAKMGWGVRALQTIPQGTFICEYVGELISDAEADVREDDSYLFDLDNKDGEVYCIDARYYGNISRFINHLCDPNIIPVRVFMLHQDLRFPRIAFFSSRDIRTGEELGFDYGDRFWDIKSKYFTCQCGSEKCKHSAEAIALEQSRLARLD
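Quantitative HTS format: methyltransferase activity on a biotin-tagged H3K9 peptide is measured by AlphaScreen, using a rabbit anti-monomethyl-H3K9 antibody with streptavidin donor and anti-IgG acceptor beads. Final levels are 20 nM enzyme, 500 nM peptide, 20 uM SAM; 2 h RT.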
Each line names hits and unclear results; the compound was inactive in the other large screens; ! = a repeat was not active. Calls follow the shape of the dose curve; as a rule, active = well fitted curve in the direction sought with a large enough effect; inconclusive = small, poorly fitted or top-dose-only effect, or another doubt; inactive = no such curve, though single readings can be large; an effect the other way counts as inactive or inconclusive.

CCOc1ccc(OCCNC2CCCC2)cc1	JMJD2A Tudor inh 3.2µM, HP1b chromo inh inconclusive, G9a inh inconclusive
O=C(O)c1ccccc1Nc1cc(Cl)c2nonc2c1[N+](=O)[O-]	PLK1 PBD inh 7.5µM, VDR inh 35µM, G9a inh 45µM
CCNC1CCS(=O)(=O)C1 (configuration not stated)	none
O=C(CSc1ncnc2ccccc12)c1ccco1	JMJD2A Tudor inh inconclusive, PLK1 PBD inh inconclusive, VDR inh inconclusive, HP1b chromo inh inconclusive, G9a inh 12.6µM
O=C(c1ccc([N+](=O)[O-])o1)N1CCN(c2nc3c(F)cc(F)cc3s2)CC1	JMJD2A Tudor inh inconclusive, G9a inh 45µM
CC1c2cccn2CCN1S(=O)(=O)c1ccccc1 (configuration not stated)	BAZ2B block inconclusive
COc1cc(CN(C(=O)c2ccccc2[N+](=O)[O-])c2ccccn2)cc(OC)c1OC	none (no result: PLK1 PBD inh)
CCc1ccc(-n2nc(C)c3c(C(=O)Nc4cc(C)c(Cl)cc4OC)cc(C)nc32)cc1	none (no result: PLK1 PBD inh)
CCOc1ccc(/C=C/c2nc(C#N)c(NCc3ccc(OC)cc3)o2)cc1	none (no result: PLK1 PBD inh)
CC1Cc2ccccc2N1S(=O)(=O)c1cccc(C(=O)N2CCN(c3ncccn3)CC2)c1 (configuration not stated)	BAZ2B block inconclusive
Cc1ccc(-n2c(Cc3ccccc3)n[nH]c2=S)cc1	JMJD2A Tudor inh 7.1µM, G9a inh 2.2µM
Cc1cc(CN(C)C(=O)CC2C(=O)NCCN2Cc2ccc(-c3ccccc3)cc2)on1 (configuration not stated)	BAZ2B block inconclusive, G9a inh 40µM
Cc1cc(=O)n2[nH]c(N)c(N=Nc3ccccc3)c2n1	none
COC(=O)C(Cc1ccccc1)NC(=O)C(CC(C)C)NC(=O)OC(C)(C)C (configuration not stated)	PLK1 PBD inh inconclusive
CCOCc1nnc(NC(=O)C2CC(=O)N(C3CCCC3)C2)s1 (configuration not stated)	G9a inh inconclusive
COC(=O)CSc1nnc(Cc2ccccc2)n1-c1ccc(C)cc1	none
C=CCC(C)(O)CCc1ccccc1 (configuration not stated)	none (no result: JMJD2A Tudor inh, PLK1 PBD inh, HP1b chromo inh, BAZ2B block, G9a inh)
CC(=O)c1ccccc1NC(=O)C1CCCN(C(=O)c2ccc(Cl)cc2)C1 (configuration not stated)	none
CN(Cc1nccs1)C(=O)CC1C(=O)NCCN1Cc1ccc(-c2ccccc2)cc1 (configuration not stated)	JMJD2A Tudor inh inconclusive, PLK1 PBD inh 27µM, G9a inh inconclusive
Cc1ccc(NC(=O)CN2C(=O)N/C(=C/c3ccc(C)o3)C2=O)cc1	VDR inh inconclusive, G9a inh 35µM
CC(C)(C)c1ccc(NC(=O)c2ccccc2)c([N+](=O)[O-])c1	JMJD2A Tudor inh 50.1µM, HP1b chromo inh inconclusive, BAZ2B block inconclusive, G9a inh inconclusive
COc1ccc(/C=C(/C#N)c2nc(-c3ccc(-c4ccccc4)cc3)cs2)cc1OC	G9a inh inconclusive (no result: PLK1 PBD inh)
CC(=O)c1cccc(NC(=O)Cn2cnc(S(=O)(=O)N3CCCCC3)c2)c1	none
CS(=O)(=O)CCC(C(=O)Nc1cccc(C(F)(F)F)c1)N1Cc2ccccc2C1=O (configuration not stated)	none (no result: PLK1 PBD inh)
COc1ccc(N2CCN(C(=O)C(Cc3ccccc3)n3cccc3)CC2)cc1 (configuration not stated)	JMJD2A Tudor inh 56µM, HP1b chromo inh inconclusive, BAZ2B block 28µM, G9a inh 40µM
O=C(CNS(=O)(=O)c1ccccc1)OCC(=O)c1ccc([N+](=O)[O-])cc1	JMJD2A Tudor inh inconclusive, VDR inh inconclusive, G9a inh 7.08µM
Cc1ccc(-n2c(SCC(=O)NC3CCS(=O)(=O)C3)nc3ccccc3c2=O)c(C)c1 (configuration not stated)	none (no result: JMJD2A Tudor inh, VDR inh, HP1b chromo inh, BAZ2B block, G9a inh)
COc1cc(/C=N/N2C(=O)CSC2=S)cc(Br)c1O	JMJD2A Tudor inh 45µM, PLK1 PBD inh inconclusive, VDR inh inconclusive, HP1b chromo inh inconclusive, BAZ2B block 40µM, G9a inh 45µM
CCOc1ccc(C(=O)NN2C(=O)C3C4C=CC(O4)C3C2=O)cc1 (configuration not stated)	G9a inh 6.3µM
COc1cc(OC)cc(-c2cc3cc4c(cc3cn2)OCO4)c1	none (no result: BAZ2B block, G9a inh)
COCc1ccc(C(=O)Nc2ccccc2C(=O)NCc2cccnc2)cc1	none
O=C(CN1CCN(S(=O)(=O)c2ccc(F)cc2)CC1)c1ccc(O)c(O)c1	JMJD2A Tudor inh inconclusive, BAZ2B block inconclusive, G9a inh 20µM
CCc1ccc(Nc2nnc(SCc3cc(=O)n4ccsc4n3)s2)cc1	G9a inh 2µM
O=C1NN(c2ccccc2)C(=O)/C1=C\c1ccccc1OCC(=O)N1CCOCC1	PLK1 PBD inh 21µM, VDR inh inconclusive, G9a inh 45µM
O=C1CCCc2c1cc(C(=O)O)c(=O)n2-c1ccccc1	none (no result: G9a inh)
Cc1cc(NS(=O)(=O)c2ccc(NC(=O)CN3C(=O)NC(C)(c4ccccc4)C3=O)cc2)nc(C)n1 (configuration not stated)	G9a inh 14.1µM
CCn1cc(C2Nc3ccccc3C(=O)N2O)c(C)n1 (configuration not stated)	G9a inh 18µM
Cc1nn(CCC(N)=S)c2nc(-c3cccs3)cc(C(F)(F)F)c12	PLK1 PBD inh 11µM, VDR inh inconclusive, G9a inh 10µM
CCOC(=O)C1CCN(C2=C(NS(=O)(=O)c3ccc(Br)cc3)C(=O)c3ccccc3C2=O)CC1	JMJD2A Tudor inh 7.9µM, PLK1 PBD inh inconclusive, VDR inh inconclusive, HP1b chromo inh 7.1µM, BAZ2B block 5.6µM, G9a inh 8.9µM
COc1ccc(-n2nc(C#N)c(Cl)cc2=O)cc1	PLK1 PBD inh inconclusive, VDR inh inconclusive, G9a inh inconclusive
COc1ccc(-n2c(-c3cccc(F)c3)nc3c(cnn3-c3ccc(C)cc3)c2=O)cc1	none (no result: PLK1 PBD inh, BAZ2B block)
NSc1nc(N)c2nc(-c3ccccc3)c(-c3ccccc3)nc2n1	PLK1 PBD inh 13.4µM, VDR inh 8.91µM, G9a inh 6.31µM
COCc1[nH]nc2c1C(c1ccc(OC)c(OC)c1)C(C#N)=C(N)O2 (configuration not stated)	none
COc1ccc(CCNC(=O)CCNC(=O)c2ccc(Br)cc2)cc1OC	none
COc1ccc(CN(C)C(=O)c2ccncc2)c(OC)c1	none (no result: G9a inh)
COc1cccc(C2C(C(=O)Nc3ccccc3OC)=C(C)Nc3nc(-c4ccco4)nn32)c1 (configuration not stated)	JMJD2A Tudor inh inconclusive (no result: PLK1 PBD inh)
CCOc1ccc(CNC(=O)Cn2nc(C)c3nn(-c4ccc(Cl)cc4)c(C)c3c2=O)cc1OC	none (no result: PLK1 PBD inh)
Cc1ccc(C)c(Oc2coc3cc(OC(=O)c4cccs4)ccc3c2=O)c1	PLK1 PBD inh 9.5µM (no result: BAZ2B block, G9a inh)
COc1ccc(CNS(=O)(=O)c2csc(C(N)=O)c2)cc1OC	JMJD2A Tudor inh 32µM!
CCOC(=O)c1ccc(-n2c(CCC(=O)O)ccc2-c2ccccc2)cc1O	VDR inh inconclusive, BAZ2B block 44.7µM, G9a inh 17.8µM (no result: PLK1 PBD inh)
O=C(CN1CCN(Cc2ccc3c(c2)OCO3)CC1)Nc1ccc2[nH]c(=O)[nH]c2c1	none (no result: BAZ2B block, G9a inh)
CC(C)(C)c1csc(NC(=O)Cn2cnc3ccccc3c2=O)n1	JMJD2A Tudor inh inconclusive, PLK1 PBD inh 13µM, VDR inh inconclusive, HP1b chromo inh inconclusive, G9a inh inconclusive
